{"source": "PubChem BioAssay (Tox21)", "note": "Results filed as inconclusive are left out. Unmarked numbers belong to inactive results. Calls come from the whole dose curve; as a rule, active = well fitted cell-killing curve with a large enough effect in the repeat runs; inconclusive = weak or mixed curves; inactive = flat fitted curve, though single readings scatter. % is set by controls: 0 for no effect and ±100 for the full control effect.", "data": [{"test": "qHTS assay to identify small molecule antagonists of the estrogen related receptor (ERR) signaling pathway from Tox21 library - cell viability counter screen (AID 1224834); note: nearly all actives have a fitted effect of over 30% in size", "details": "ERR reporter cells viability, CellTiter-Fluor, 17.5 h; series mostly up to 92.4 µM; viability change, negative = cytotoxic: at the top concentration", "text": "National Center for Advancing Translational Sciences [NCATS]\nNIH Chemical Genomics Center [NCGC]\nU.S. Environmental Protection Agency [EPA]\nNational Institutes of Environmental Health Sciences [NIEHS]\nNational Toxicology Program [NTP]\nU.S. Food and Drug Administration [FDA]\nEstrogen related receptors (ERRs), the first orphan nuclear receptors discovered, play an important role in the control of cellular energy metabolism. ERRs are required for high-energy production in response to the environmental challenges. ERR-alpha was also identified as an adverse marker for breast cancer progression; ERR-alpha-positive tumors have a poor prognosis. To screen and to identify environmental compounds that perturb the ERR signaling pathways could provide valuable information for potential therapeutic or preventive measures in the treatment of metabolic disease. To differentiate true ERR antagonists or agonist from cytotoxic substances, the assay is multiplexed with cell viability assay.\nTox21 Assay Protocol Summary:\nThe ERR cells were dispensed at 2,000 cells/5 ul/well in 1536-well white plates using a Multidrop dispenser. After the assay plates were incubated at a 37 C/5% CO2 incubator for 6 hours, 23 nL of compounds dissolved in DMSO, positive and negative controls or DMSO only was transferred to the assay plate by a pin tool. The plates were incubated at 37 C for 17.5 hours. 1 ul/well of CellTiter-Fluor reagent was added into the assay plates using a Flying Reagent Dispenser. After 30-minute incubation at 37 C/5% CO2, the fluorescence intensity in the plates was measured using a ViewLux plate reader.", "values": [{"smiles": "Cc1ccc(Nc2ccc(O)c3c2C(=O)c2ccccc2C3=O)cc1", "viability change, negative = cytotoxic": "-2.05%"}, {"smiles": "NCCN1CCNC1=O", "viability change, negative = cytotoxic": "-3.14%"}, {"smiles": "CC(C)CCCCCCN", "viability change, negative = cytotoxic": "5.57%"}, {"smiles": "CCC(=O)c1cccc(Cl)c1", "viability change, negative = cytotoxic": "1.53%"}, {"smiles": "CCCCOCC(C)OCC(C)O", "note": "(stereo not given)", "viability change, negative = cytotoxic": "3.04%"}, {"smiles": "CCCCCCCCN(C)CCCCCCCC", "viability change, negative = cytotoxic": "10%"}, {"smiles": "OCC(O)[C@@H](O)[C@H](O)[C@H](O)CO[C@H]1O[C@H](CO)[C@@H](O)[C@H](O)[C@H]1O", "note": "(stereo not given in full)", "viability change, negative = cytotoxic": "2.71%"}, {"smiles": "CCN1CCCC1CNC(=O)c1cc(S(N)(=O)=O)ccc1OC", "note": "(stereo not given)", "viability change, negative = cytotoxic": "-8.79%"}, {"smiles": "NCCNC(=O)c1ccc(Cl)cn1", "viability change, negative = cytotoxic": "5.33% [at 42.5 µM]"}, {"smiles": "CCCCCCOC(=O)c1ccccc1O", "viability change, negative = cytotoxic": "0.812%"}, {"smiles": "C(=C(c1ccccc1)c1ccccc1)c1ccccc1", "viability change, negative = cytotoxic": "1.74%"}, {"smiles": "CN(C)N=Nc1ccccc1", "viability change, negative = cytotoxic": "7.36%"}, {"smiles": "CC(O)CN(CCCN(C)C)CCCN(C)C", "note": "(stereo not given)", "viability change, negative = cytotoxic": "1.14%"}, {"smiles": "COC(=O)c1ccc(C(=O)OC)c(C(=O)OC)c1", "viability change, negative = cytotoxic": "-0.296%"}, {"smiles": "OC/C=C/c1ccccc1", "viability change, negative = cytotoxic": "-4.74%"}, {"smiles": "Cn1cnc2c(=O)[nH]c(N)nc21", "viability change, negative = cytotoxic": "0.272%"}, {"smiles": "CC1(C)OC(=O)Nc2ccc(Br)cc21", "viability change, negative = cytotoxic": "0.666% [at 42.5 µM]"}, {"smiles": "Cc1ccccc1Br", "viability change, negative = cytotoxic": "3.18%"}, {"smiles": "CSc1nc(NC2CC2)nc(NC(C)(C)C)n1", "viability change, negative = cytotoxic": "-15.9%"}, {"smiles": "CCCCc1ccc2cccc(S(=O)(=O)O)c2c1", "viability change, negative = cytotoxic": "1.91%"}, {"smiles": "Cc1cc(C)c(NC(=O)CN(CC(=O)O)CC(=O)O)c(C)c1Br", "viability change, negative = cytotoxic": "5.86% [at 42.5 µM]"}, {"smiles": "CCC(C)OC(=O)N1CCCCC1CCO", "note": "(stereo not given)", "viability change, negative = cytotoxic": "1.14%"}, {"smiles": "C=C(C)[C@@H]1CCC2=CC(=O)C[C@@H](C)[C@]2(C)C1", "viability change, negative = cytotoxic": "-1.07%"}, {"smiles": "O=C(O)C1CCC1", "viability change, negative = cytotoxic": "3.17% [at 42.5 µM]"}, {"smiles": "NC1CCN(c2cccc(Cl)n2)CC1", "viability change, negative = cytotoxic": "-1.65% [at 42.5 µM]"}, {"smiles": "COc1cccc(OC)c1", "viability change, negative = cytotoxic": "1.38%"}, {"smiles": "COc1cc(C)cc(O)c1", "viability change, negative = cytotoxic": "-2.84%"}, {"smiles": "CCCCCCCCC=O", "viability change, negative = cytotoxic": "2.41%"}, {"smiles": "CCN1CCCC(OC(=O)C(c2ccccc2)c2ccccc2)C1", "note": "(stereo not given)", "viability change, negative = cytotoxic": "-2.92% [at 42.5 µM]"}, {"smiles": "NC(N)=NS(=O)(=O)c1ccc(N)cc1", "viability change, negative = cytotoxic": "1.72% [at 42.5 µM]"}, {"smiles": "CSc1ccc(C=O)cc1", "viability change, negative = cytotoxic": "3.19%"}, {"smiles": "C=CCSCC1Nc2cc(Cl)c(S(N)(=O)=O)cc2S(=O)(=O)N1", "note": "(stereo not given)", "viability change, negative = cytotoxic": "2.63% [at 42.5 µM]"}, {"smiles": "CC(C)=CC(=O)O", "viability change, negative = cytotoxic": "0.277%"}, {"smiles": "C/C=C1\\C(=O)C[C@H]2[C@@H]3CCC4=CC(=O)CC[C@]4(C)[C@H]3CC[C@]12C", "viability change, negative = cytotoxic": "-7.37% [at 42.5 µM]"}, {"smiles": "O=S(=O)(O)c1ccccc1O", "viability change, negative = cytotoxic": "0.853%"}, {"smiles": "Cc1onc(-c2ccccc2)c1-c1ccc(S(N)(=O)=O)cc1", "viability change, negative = cytotoxic": "0.241% [at 42.5 µM]"}, {"smiles": "CN(C)CCOC(c1ccc(Cl)cc1)c1ccccn1", "note": "(stereo not given)", "viability change, negative = cytotoxic": "-11.4% [at 42.5 µM]"}, {"smiles": "C=C(C)C(=O)OCCCCCCCCCCCCCCCCCC", "viability change, negative = cytotoxic": "-0.607% [at 19 µM]"}, {"smiles": "CCn1cc(C(=O)O)c(=O)c2cc(F)c(N3CCN(C)CC3)cc21", "viability change, negative = cytotoxic": "3.25% [at 19 µM]"}, {"smiles": "NC(=O)CCCCC1CCSS1", "note": "(stereo not given)", "viability change, negative = cytotoxic": "0.506% [at 42.5 µM]"}]}]}
